The nature of the assay: quenching of fluorescent RNA aptamer on beads, dose response, artefact control for GRK2 RNA aptamer inhibitor project, biochemical, cherry pick 1, bead-based flow cytometry (AID 504521). To be noted: active compounds read high.

Molecules are shown by their SMILES. The list shows a part of the results. Values without a mark were called inactive.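 The calls were made as follows: active = compounds whose bead fluorescence drops by more than 37 kMESF across the dose range, marking them as dye quenchers; inactive = the rest.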

The text below walks through data of PubChem BioAssay AID504521 (NMMLSC, 2011).

Take `COc1ccc(N2C(=O)/C(=C/c3ccco3)C(=O)NC2=S)cc1`: the fluorescence change (kMESF span) is 12 kMESF.
